# According to paper PMC10812921, “Transcriptional Coactivator BOB1 (OBF1, OCA-B) Modulates the Specificity of DNA Recognition by the POU-Domain Factors OCT1 and OCT2 in a Monomeric Configuration”:
# Assays:
# [1] = biological target: POU1 (OCT1 POU domain) (human, UniProt P14859 260-458); test: EMSA-SELEX-seq; no BOB1; 20 mM Tris-HCl pH 7.6, 140 mM NaCl, 10% glycerol, 0.5 mM EDTA, 0.05% Triton X-100, 0.1 mg/mL BSA, 0.1 mg/mL poly(dI-dC), 5 mM DTT, room temperature, 20 min; high values mean tight binding; conditions: protein: recombinant; dsDNA, one strand shown
# Summary of the method: (§1)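 Binding preference is reported as the percentage of sequenced 8-mers that match a motif pattern. Tagged POU-domain proteins were made in E. coli BL21, purified under denaturing conditions and renatured. A 30 ng portion was combined with 300 ng of a PCR-amplified double-stranded random 35-nt library, with or without 28 ng coactivator protein, in 20 μL Tris–HCl pH 7.6 binding buffer for 20 min at RT. Complex bands were excised from native 6% PAGE, eluted and PCR-amplified over four rounds before Illumina sequencing.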
# [2] = biological target: T1, POU2 (OCT2 POU domain) (human, UniProt P09086 175-386); test: as above; conditions: protein: recombinant; dsDNA, one strand shown
# T1 sequence: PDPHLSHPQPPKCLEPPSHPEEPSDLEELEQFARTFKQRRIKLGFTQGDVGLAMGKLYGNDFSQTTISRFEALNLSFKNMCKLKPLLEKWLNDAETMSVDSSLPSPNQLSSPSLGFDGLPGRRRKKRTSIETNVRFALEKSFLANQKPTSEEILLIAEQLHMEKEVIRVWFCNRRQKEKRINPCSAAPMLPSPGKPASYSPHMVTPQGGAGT
# Summary of the method: as §1
# [3] = biological target: POU1 (OCT1 POU domain);BOB1 (OBF1, OCA-B) (human;human, UniProt P14859;Q16633 260-458;1-256, |); test: EMSA-SELEX-seq; with BOB1 (ternary complex band); 20 mM Tris-HCl pH 7.6, 140 mM NaCl, 10% glycerol, 0.5 mM EDTA, 0.05% Triton X-100, 0.1 mg/mL BSA, 0.1 mg/mL poly(dI-dC), 5 mM DTT, room temperature, 20 min; high values mean tight binding; conditions: protein: recombinant;recombinant; copies: 1;1; dsDNA, one strand shown
# Summary of the method: as §1
# [4] = biological target: T2, POU2 (OCT2 POU domain);BOB1 (OBF1, OCA-B) (human;human, UniProt P09086;Q16633 175-386;1-256, |); test: as above; conditions: protein: recombinant;recombinant; copies: 1;1; dsDNA, one strand shown
# T2 sequence 1: T1 sequence
# T2 sequence 2: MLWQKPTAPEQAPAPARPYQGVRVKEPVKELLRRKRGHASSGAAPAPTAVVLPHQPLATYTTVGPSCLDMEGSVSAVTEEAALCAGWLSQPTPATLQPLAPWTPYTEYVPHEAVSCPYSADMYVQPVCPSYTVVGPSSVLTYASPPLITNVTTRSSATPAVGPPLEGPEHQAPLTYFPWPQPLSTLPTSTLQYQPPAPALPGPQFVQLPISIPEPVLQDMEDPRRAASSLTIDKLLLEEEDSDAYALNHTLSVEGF
# Summary of the method: as §1
# Chain of POU1 (OCT1 POU domain) (P14859 260-458): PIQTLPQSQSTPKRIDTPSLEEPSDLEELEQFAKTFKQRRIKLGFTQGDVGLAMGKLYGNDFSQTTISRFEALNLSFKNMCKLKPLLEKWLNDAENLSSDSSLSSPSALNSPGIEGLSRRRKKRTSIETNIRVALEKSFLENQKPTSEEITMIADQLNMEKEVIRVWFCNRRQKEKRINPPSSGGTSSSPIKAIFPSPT
Sequence,binding signal [1],binding signal [2],binding signal [3],binding signal [4]
ATTCGAAA,0.0725 % of ANNNNAAN 8-mers,0.0783 % of ANNNNAAN 8-mers,0.0605 % of ANNNNAAN 8-mers,0.0578 % of ANNNNAAN 8-mers
ACGATAAC,0.0252 % of ANNNNAAN 8-mers,0.0293 % of ANNNNAAN 8-mers,0.0191 % of ANNNNAAN 8-mers,0.0264 % of ANNNNAAN 8-mers
AGTGAAAA,0.0698 % of ANNNNAAN 8-mers,0.0685 % of ANNNNAAN 8-mers,0.0956 % of ANNNNAAN 8-mers,0.0685 % of ANNNNAAN 8-mers
AAATCAAT,0.139 % of ANNNNAAN 8-mers,0.143 % of ANNNNAAN 8-mers,0.162 % of ANNNNAAN 8-mers,0.148 % of ANNNNAAN 8-mers
AGTGTAAT,0.085 % of ANNNNAAN 8-mers,0.104 % of ANNNNAAN 8-mers,0.0679 % of ANNNNAAN 8-mers,0.0867 % of ANNNNAAN 8-mers
AACAAAAT,0.119 % of ANNNNAAN 8-mers,0.0926 % of ANNNNAAN 8-mers,0.14 % of ANNNNAAN 8-mers,0.0982 % of ANNNNAAN 8-mers
ACTCTAAC,0.013 % of ANNNNAAN 8-mers,0.015 % of ANNNNAAN 8-mers,0.0187 % of ANNNNAAN 8-mers,0.0182 % of ANNNNAAN 8-mers
ACTCTAAT,0.0488 % of ANNNNAAN 8-mers,0.0604 % of ANNNNAAN 8-mers,0.0316 % of ANNNNAAN 8-mers,0.0405 % of ANNNNAAN 8-mers
AGCCCAAA,0.0164 % of ANNNNAAN 8-mers,0.0207 % of ANNNNAAN 8-mers,0.0156 % of ANNNNAAN 8-mers,0.0157 % of ANNNNAAN 8-mers
AAAGGAAT,0.0953 % of ANNNNAAN 8-mers,0.124 % of ANNNNAAN 8-mers,0.0901 % of ANNNNAAN 8-mers,0.0925 % of ANNNNAAN 8-mers
ATAATAAT,0.273 % of ANNNNAAN 8-mers,0.353 % of ANNNNAAN 8-mers,0.11 % of ANNNNAAN 8-mers,0.143 % of ANNNNAAN 8-mers
AACGAAAT,0.0744 % of ANNNNAAN 8-mers,0.0783 % of ANNNNAAN 8-mers,0.0675 % of ANNNNAAN 8-mers,0.0636 % of ANNNNAAN 8-mers
ATTTGAAT,1.84 % of ANNNNAAN 8-mers,1.5 % of ANNNNAAN 8-mers,1.92 % of ANNNNAAN 8-mers,2.32 % of ANNNNAAN 8-mers
ATAGAAAG,0.0461 % of ANNNNAAN 8-mers,0.0598 % of ANNNNAAN 8-mers,0.0546 % of ANNNNAAN 8-mers,0.0487 % of ANNNNAAN 8-mers
AAGAAAAC,0.0473 % of ANNNNAAN 8-mers,0.0345 % of ANNNNAAN 8-mers,0.0644 % of ANNNNAAN 8-mers,0.0355 % of ANNNNAAN 8-mers
AGCTAAAT,0.0652 % of ANNNNAAN 8-mers,0.0633 % of ANNNNAAN 8-mers,0.0738 % of ANNNNAAN 8-mers,0.0479 % of ANNNNAAN 8-mers
AGAGGAAG,0.0358 % of ANNNNAAN 8-mers,0.0432 % of ANNNNAAN 8-mers,0.0441 % of ANNNNAAN 8-mers,0.0413 % of ANNNNAAN 8-mers
AAGTAAAA,0.108 % of ANNNNAAN 8-mers,0.0967 % of ANNNNAAN 8-mers,0.132 % of ANNNNAAN 8-mers,0.0693 % of ANNNNAAN 8-mers
AATATAAG,0.101 % of ANNNNAAN 8-mers,0.123 % of ANNNNAAN 8-mers,0.0886 % of ANNNNAAN 8-mers,0.0966 % of ANNNNAAN 8-mers
ATTAGAAT,0.5 % of ANNNNAAN 8-mers,0.61 % of ANNNNAAN 8-mers,0.133 % of ANNNNAAN 8-mers,0.18 % of ANNNNAAN 8-mers
ACAATAAA,0.0481 % of ANNNNAAN 8-mers,0.0495 % of ANNNNAAN 8-mers,0.0453 % of ANNNNAAN 8-mers,0.0396 % of ANNNNAAN 8-mers
AGTAGAAG,0.0404 % of ANNNNAAN 8-mers,0.0391 % of ANNNNAAN 8-mers,0.0336 % of ANNNNAAN 8-mers,0.0297 % of ANNNNAAN 8-mers
ATCGCAAA,0.0515 % of ANNNNAAN 8-mers,0.0478 % of ANNNNAAN 8-mers,0.0816 % of ANNNNAAN 8-mers,0.0413 % of ANNNNAAN 8-mers
AATCTAAC,0.0328 % of ANNNNAAN 8-mers,0.0339 % of ANNNNAAN 8-mers,0.0316 % of ANNNNAAN 8-mers,0.0272 % of ANNNNAAN 8-mers
AGACTAAC,0.0153 % of ANNNNAAN 8-mers,0.0207 % of ANNNNAAN 8-mers,0.0156 % of ANNNNAAN 8-mers,0.0198 % of ANNNNAAN 8-mers
ACTAGAAA,0.032 % of ANNNNAAN 8-mers,0.0322 % of ANNNNAAN 8-mers,0.0261 % of ANNNNAAN 8-mers,0.0305 % of ANNNNAAN 8-mers
